# From PubChem
# BCLXL inh = blocks human Bcl-xL binding to Bim BH3 peptide; actives 0.7% (n = 320,000); inhibition, % at 10.9 µM; GST-Bcl-xL / FITC-Bim BH3 peptide fluorescence polarization; AID 2129;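 active = inhibition above the mean of all tested compounds plus 3 SD, cutoff set per campaign, cut at about 30% in these data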;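 note: 0% = DMSO wells and 100% = unlabeled Bim-BH3 peptide competitor; inhibitors lower millipolarization by displacing the labeled peptide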
# Target sequence (Q07817 whole entry, looked up): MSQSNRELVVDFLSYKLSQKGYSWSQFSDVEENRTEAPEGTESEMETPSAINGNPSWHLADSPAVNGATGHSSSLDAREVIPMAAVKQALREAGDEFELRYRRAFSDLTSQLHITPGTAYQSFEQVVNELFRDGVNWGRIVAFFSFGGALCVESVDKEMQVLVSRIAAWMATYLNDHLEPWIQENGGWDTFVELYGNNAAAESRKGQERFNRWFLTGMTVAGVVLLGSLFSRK
# Mcl1-Noxa inh = disrupts binding of human Mcl-1 to Noxa peptide. TR-FRET Mcl-1/Noxa peptide binding, 2 h. inhibition, % at 21.7 µM. actives 1.5% (n = 220,000);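 active = compounds that cut the protein-peptide binding signal by more than 50% relative to plate controls in a single-dose test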;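 note: His-tagged Mcl-1 with rhodamine Noxa BH3 peptide and terbium anti-His antibody; 0% = Mcl-1 plus Noxa peptide wells and 100% = peptide-only wells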
# Target sequence (Q07820 whole entry, looked up): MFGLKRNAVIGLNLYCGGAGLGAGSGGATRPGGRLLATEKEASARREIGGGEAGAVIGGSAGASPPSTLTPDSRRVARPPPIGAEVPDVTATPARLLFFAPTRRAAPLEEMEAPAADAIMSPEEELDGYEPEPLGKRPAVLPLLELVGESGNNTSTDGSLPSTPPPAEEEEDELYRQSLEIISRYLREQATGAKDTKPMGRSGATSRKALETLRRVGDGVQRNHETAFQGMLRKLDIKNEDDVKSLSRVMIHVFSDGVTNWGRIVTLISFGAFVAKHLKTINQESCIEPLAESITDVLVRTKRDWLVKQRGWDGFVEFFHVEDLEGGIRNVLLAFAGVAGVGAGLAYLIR
# Mcl1 Bid PPI = Mcl-1/Bid interaction inhibition; actives 0.97% (n = 220,000); TR-FRET Mcl-1/Bid-Dy647 peptide binding, 1536-well; inhibition, % at 21.7 µM; Q07820; AID 1021;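 active = compounds that cut the binding signal by more than half at the single screening dose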;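 note: His-tagged Mcl-1 with europium anti-His antibody binding Bid BH3 peptide; 0% = Mcl-1 plus peptide wells and 100% = peptide-only wells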
# MCL1-BIM inh = disrupts human MCL1 binding to BIM-BH3 peptide; Q07820; GST-MCL1 / FITC-Bim-BH3 fluorescence polarization; inhibition, % at 10.9 µM; actives 0.68% (n = 320,000);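 active = inhibition above the mean inhibition of all tested compounds plus 3 SD, set per campaign, cut at about 40% in these data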;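 note: 0% = DMSO wells and 100% = unlabeled Bim-BH3 peptide control; higher means more loss of mP so more displacement of Bim peptide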
# GLD-1 RNA inh = GLD-1-TGE RNA interaction inhibition (C. elegans). Q17339. purified GLD-1 + fluorescein TGE RNA, fluorescence polarization. inhibition, % at 5.96 µM. actives 0.44% (n = 320,000);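 active = percent inhibition above a per-plate cutoff, the plate mean of test compounds plus 3 SD, cut at about 30% in these data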;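 note: 0% = DMSO wells with GLD-1 and probe and 100% = wells lacking GLD-1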
# Bim-Mcl-1 = inhibitors of Bim-Mcl-1 interaction, human; Q07820; Bead-based flow cytometry, Bim peptide-Mcl-1 binding; inhibition, % at 10 µM; actives 0.1% (n = 190,000); AID 1009; in the data active = inhibition above about 40%;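 note: 0% = no compound tracer wells and 100% = peptide blocker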
# * marks the source's active call; other numbers are inactive results; i = inactive; . = no result shown. Shown are actives, neighbours in structure and some others; about 2.3% of the full set was active somewhere.
SMILES,BCLXL inh,Mcl1-Noxa inh,Mcl1 Bid PPI,MCL1-BIM inh,GLD-1 RNA inh,Bim-Mcl-1
N#Cc1cc(C(=O)c2ccccc2O)cn(-c2nccs2)c1=O,32.3*,23.6,-87.7,14.6,54.2*,4.0
COC(=O)CCC(=O)OC1(C)C(=O)C2=CN(C3CCCC3)C(c3ccc(OC)cc3)=CC2=C(Br)C1=O (centres undefined),33.9*,16.7,-73.5,28.8,21.8,.
CC(C)(C)c1cc(C(c2cccnc2)N2CCN(CCO)CC2)cc(C(C)(C)C)c1O (centres undefined),3.7,42.3,54.9*,11.4,12.5,-11.0
COc1ccccc1C(=O)Nc1ccc(S(=O)(=O)Nc2cc(C)nc(C)n2)cc1,4.7,10.0,-6.2,1.1,3.0,-3.0
CC(C)CN1C(=O)C(=O)N(CC(=O)N(C)CC(=O)Nc2ccc(F)cc2)C1=O,-2.4,.,.,0.7,0.4,.
COc1ccc(-c2nnc(Nc3nc4c(OC)cccc4s3)o2)cc1,19.5,56.8*,56.4*,19.8,-2.0,-3.0
COc1cc(C(Nc2ccccn2)c2ccc3ccc(C)nc3c2O)cc(OC)c1O (centres undefined),17.8,93.4*,10.9,38.0,10.6,-2.0
COc1ccc(C(=O)C(C)[n+]2ccc(C)c3ccccc32)cc1[N+](=O)[O-] (centres undefined),34.2*,.,.,39.1,-44.1,.
O=C(COC(=O)c1cc(S(=O)(=O)N2CCOCC2)ccc1F)NCc1ccco1,7.2,.,.,-1.5,2.2,.
O=C(COC(=O)CCC(=O)c1cccs1)Nc1cccc(F)c1,2.6,.,.,10.2,4.7,.
N#Cc1cccc(NC(=O)CSc2sc3c(O)cc(=O)[nH]c3c2C#N)c1,1.4,.,.,-4.3,0.2,.
COc1ccccc1-c1cc(C(=O)O)c2c(=O)n(C)c(=O)n(Cc3ccccc3)c2n1,-1.8,.,.,1.5,4.2,.
CCOC(=O)c1c(C)oc2c1c(C(c1cccnc1)N1CCOCC1)c(O)c1ccccc12 (centres undefined),5.7,101.3*,69.2*,9.7,0.9,-5.0
CCCCCN(C(=O)CCC(=O)OC(C)C(=O)c1ccccc1)c1c(N)n(CCCC)c(=O)[nH]c1=O (centres undefined),-5.5,.,.,2.0,4.3,.
COc1ccc(C2C=C(c3ccc(Cl)cc3)Nc3nc(NC(C)=O)nn32)cc1 (centres undefined),138.9*,17.2,-116.7,158.3*,118.8*,0.0
O=C1N=c2ccccc2=C1c1sc(=S)n(-c2ccc(O)cc2)c1O,11.7,70.0*,21.0,8.0,3.2,.
CCN1/C(=C/C=C/C=C/c2sc3ccccc3[n+]2CC)Sc2ccccc21,127.8*,-252.2,i,140.3*,-32.5,.
CCN(CC)S(=O)(=O)c1ccc(C(=O)Oc2coc(CSc3nc(C)cc(C)n3)cc2=O)cc1,2.1,70.4*,-2.6,5.5,-5.7,1.0
COC(=O)Nc1ccc(S(=O)(=O)NCc2ccccn2)cc1,0.2,82.2*,-4.2,7.8,-11.3,4.0
CCOc1ccc(N2C(=O)CC(/C=C3/N(C)c4ccccc4C3(C)C)C2=O)cc1 (centres undefined),-15.3,2.3,-27.3,-41.3,-5.2,-2.0
CCn1ncc(S(=O)(=O)N2CCN(c3cccc(OC)c3)CC2)c1C,7.0,.,.,-2.1,-0.5,.
COc1ccccc1-n1nnnc1SCC(=O)N1CCCC1=O,-1.6,.,.,-3.1,0.1,.
O=c1nc2c(O)cccn2c2c1c(=O)[nH]c1ccccc12,.,60.6*,-83.4,.,.,21.0
CCOc1ccc(S(=O)(=O)Nc2cccc(C(=O)NCC3CCCO3)c2)cc1 (centres undefined),2.0,.,.,-4.3,-0.6,.
Cn1nc(-c2ccccc2)cc1NS(=O)(=O)c1ccccc1,6.1,-1.8,-3.6,-3.8,-3.8,.
SMILES,BCLXL inh,Mcl1-Noxa inh,Mcl1 Bid PPI,MCL1-BIM inh,GLD-1 RNA inh,Bim-Mcl-1
Cn1c(/N=C/c2c(O)ccc3ccccc23)nc2ccccc21,35.7*,23.2,56.5*,33.7,5.2,2.0
O=C(C[n+]1ccc(-c2nnc3n2CCCCC3)cc1)c1ccc(Cl)cc1,7.8,-13.9,-3.2,3.5,4.8,.
COc1ccc(/C=C/C(=O)OCC(=O)NC2CCCC2)cc1OC,.,.,.,.,-0.5,.
Clc1ccc(OCCN2CCCCC2)c(Cl)c1,1.0,34.6,75.5*,4.2,-1.3,2.0
Oc1nc(Nc2cccc(Cl)c2)sc1/C=C1\C=Nc2ccccc21,4.9,36.0,-20.5,3.5,-26.5,-2.0
CCOC(=O)/C=C1/N(C)c2ccccc2C1(C)C,-1.3,1.4,-70.6,-2.1,-3.0,.
O=C(Cc1sc(-c2ccccc2Cl)nc1-c1ccccc1)Nc1ccccc1,1.1,-29.0,83.5*,1.4,5.3,6.0
O=C(Nc1cccc(Oc2ccc(C(=O)O)c(C(=O)O)c2)c1)c1ccc(-c2ccccc2)cc1,8.2,80.0*,-49.2,11.5,3.6,.
Oc1ccccc1N=Cc1c(O)ccc2oc3c(c12)CCCC3,13.6,29.3,-9.1,15.1,37.9*,.
O=S(=O)(NCc1ccccn1)c1ccc(Cl)s1,3.7,0.5,-16.6,12.9,2.4,-1.0
Cc1ccc(C(=O)n2nnc3ccccc32)cc1,8.7,.,.,2.6,0.9,.
CCCCn1c(-c2ccc(C(C)(C)C)cc2)nc2cc3[nH]c(=O)c(C(C)C)nc3cc21,25.2,.,.,30.3,8.4,.
CCN(CC(=O)NCc1cccs1)C(=O)c1cccc(S(=O)(=O)N2CC(C)OC(C)C2)c1 (centres undefined),.,.,.,.,7.3,.
CCOC(=O)N1CCN(c2c(NCCCN(CC)Cc3ccccc3)c(=O)c2=O)CC1,0.1,76.5*,-48.7,3.3,0.2,8.0
COc1cc(-n2cnnn2)ccc1S(=O)(=O)N1CCOCC1,31.9*,17.0,-15.1,2.9,-0.6,-3.0
COC(=O)c1ccc(CN2CCC(n3nccc3NC(=O)C3CCCC3)CC2)cc1,1.5,.,.,-1.6,2.5,.
CC(C)N1C(=O)/C(=C/c2nc3ccccc3c(=O)n2-c2ccccc2)c2ccccc21,4.3,54.9*,77.9*,6.5,2.5,0.0
Cc1cc(C(=O)Nc2cccc3c2O[C@@H](CN(C)S(C)(=O)=O)[C@H](C)CN([C@@H](C)CO)C3=O)n(C)n1,.,.,.,.,1.3,.
O=c1cc2c(=O)oc3cc(O)c(O)oc3c2c(O)c1O,.,88.8*,-157.8,.,.,.
Oc1ccc(Nc2nc(NCC3CCCO3)c3ccccc3n2)cc1 (centres undefined),.,54.6*,-32.1,.,.,0.0
Cc1noc(C)c1CN1C(=O)NC(Cc2ccccc2)(Cc2ccccc2)C1=O,-0.9,13.5,3.9,-0.1,-1.1,40.0*
COc1ccc(/C=N/n2c(COc3ccccc3)n[nH]c2=S)cc1OC,-22.9,.,.,-12.9,1.8,.
Cc1ncsc1CCOC(=O)c1cccnc1,-1.9,23.7,54.2*,-1.6,-5.0,0.0
CCOC(=O)/C(C#N)=C\c1ccc(O)c(OC)c1,0.5,22.4,-36.4,-1.6,-4.8,2.0
CCc1ccc(/C=C2\Oc3c(ccc(O)c3CN3CCN(C)CC3)C2=O)cc1,42.0*,3.8,-4.3,33.6,-2.3,.
